Calls of active or inactive are those of the source. Calls follow the shape of the dose curve; as a rule, active = well fitted curve in the direction sought with a large enough effect; inconclusive = small, poorly fitted or top-dose-only effect, or effect the other way, or another doubt; inactive = no such curve, though single readings can be large or run the other way.
assay: Secondary Assay for lipid storage modulators: AML12 cell LDSA assay for probe SAR; conditions: AML12 lipid droplet accumulation, BODIPY 493/503 imaging, oleate; series mostly up to 46.1 µM; activity change, negative = inhibition: at the top concentration
From the text: NIH Molecular Libraries Probe Production Centers Network [MLPCN] NIH Chemical Genomics Center [NCGC] MLPCN Grant: 1 R03 MH085686-01 Assay Submitter (PI): Beller, Mathias; Max-Planck-Institut fur Biophysikalische Chemie NCGC Assay Overview: Storing lipids as a reservoir for energy or the anabolism of elementary metabolites is a common feature of probably all cells and is conserved from bacteria to humans. The universal cellular lipid storage organelle is the so-called lipid storage droplet (LD). Although ubiquitous, LDs share a simple structure composed of a hydrophobic core that harbors the storage lipids, which is shielded by a droplet-specific phospholipid monolayer to which proteins are attached. The current model of LD biogenesis involves an incorporation of the lipid core into the membrane leaflets of the endoplasmic reticulum (ER) followed by a subsequent budding-like maturation of a LD, which ultimately pinches off. Once released, LD volume can increase by localized lipogenesis or fusion of existing droplet. Storage lipids are re-mobilized enzymatically by lipase activity. Lipase regulation in the adipocyte is heavily studied and involves multiple components including catecholamine signaling, the LD-associated proteins Perilipin and comparative gene identification (CGI-58) and at least two lipases named hormone sensitive lipase (HSL) and adipocyte triglyceride lipase (ATGL). LD regulation outside of the adipocyte is poorly understood and only few components are known. However, there is an urgent need to learn more about ectopic fat depots as mislocalized storage of lipids, for example in the liver or muscle, is an eminent health problem associated with insulin resistance or the metabolic syndrome.
NCGC Assay Protocol Summary: The assay was performed with AML12 cells, using an oleic acid feeding protocol similar to the S3 assay. We dispensed 4 uL of cells to give 700 cells/well into Greiner bio-one 1,536-well plates (black walled, clear bottom). Triacsin C (Sigma-Aldrich T-4540), an inhibitor of long-chain fatty acyl CoA synthetase that blocks synthesis of triglycerides, was used as a positive control for lipid under-storage using a final concentration of 20 uM. The orexin antagonist, SB408124 - previously identified to stimulate lipid over-storage, was used as a positive control for lipid over-storage using a final concentration of 20 uM. A total of 23 nL of compound solution of different concentrations were transferred to the assay plates using a Kalypsys pin tool equipped with a 1,536-pin array containing 10-nL slotted pins (FP1S10, 0.457-mm diameter, 50.8 mm long; V&P Scientific). One microliter of oleic acid was added (400 uM final concentration), and the plate was lidded with stainless steel rubber gasket lined lids containing pinholes. After 18-24 h incubation at […] and 95% humidity, 4 uL of the dyes BODIPY 493/503 (Molecular Probes) and the Cell Tracker Red CMTPX dye (Molecular Probes) were added to the wells to stain lipid droplets and enumerate cell number, respectively. Fluorescence was detected by excitation of the fluorophores with a 488-nm laser on an Acumen Explorer (TTP Lab Tech). The total intensity in channel 2 (500-530 nm) reflected lipid droplet accumulation. Cells were detected using channel 3 (575-640 nm) with 5-um width and 100-um depth filters. The ratio of the number of objects in PMT channel 2 over the number of objects in PMT channel 3 was also calculated. Percent activity was computed relative to an internal control (100% inhibited lipid droplet deposition due to the presence of 20 uM Triacsin C), which was added to 32 wells/plate.

Activity change, negative = inhibition, inactive:
COc1ccc(Cl)cc1NC(=S)N1CCN(c2ccc(F)cc2)CC1 -21.4%
Cc1ccc(-c2cnc(SCC(=O)Nc3nccs3)n2Cc2ccco2)cc1 -10.1%
CCOc1ccc(CCNC(=O)c2cc3sccc3[nH]2)cc1OCC -1.32%
CC1=C(C(=O)NC2CCCc3c2cnn3-c2ccc(F)cc2F)OCCO1 (stereo not given) -10.5%
CCOc1ccc(CCNC(=O)c2cc3sccc3n2C)cc1OCC -27.6%
COc1ccc(Cl)cc1NC(=S)N1CCN(c2ccccc2)CC1 -22.9%
COc1ccc(-c2cnc(SCC(=O)Nc3nc(C)cs3)n2Cc2ccco2)cc1 -16.5% [at 30.7 µM]
O=C(Cc1cccs1)Nc1nc(-c2ccc3c(c2)CCC3)cs1 12.9%
CCOC(=O)C1CCN(C(=O)C(C)(C)NC(=O)Nc2ccc3ccccc3c2)CC1 -61.8%
O=C(CSc1nnc(NCc2ccccc2)s1)Nc1nc(-c2ccc(F)c(F)c2)cs1 30%
O=C(NC1CCCc2c1cnn2-c1ccc(F)cc1F)c1c(F)cccc1Cl (stereo not given) 0%
CC(C)(C)OC(=O)NCCOCCOCCOc1ccc(-n2ncc3c2CCCC3NC(=O)c2ccccn2)cc1 (stereo not given) -35.4%
CCn1c(C(=O)NCCc2ccc(OC)c(OC)c2)cc2sccc21 -25%
Cc1ccc(C)c(-c2csc(NC(=O)CSc3nnc(Nc4ccc(OC(F)(F)F)cc4)s3)n2)c1 15.7%
O=C(NC1CCCc2c1cnn2-c1ccc(F)cc1F)c1cnsn1 (stereo not given) -14.3%
CCOC(=O)C1CCN(C(=O)C(C)(C)NC(=O)Nc2ccc(N)cc2)CC1 -8.33%
Cc1ccc(CC(=O)Nc2nc(-c3cccs3)cs2)cc1 -12.9%
O=C(NC1CCCc2c1cnn2-c1ccc(F)cc1F)c1cccs1 (stereo not given) -23.7%
COc1ccccc1NC(=S)N1CCN(c2cc(Cl)ccc2C)CC1 -20%
O=C(NC1CCCc2c1cnn2-c1ccc(F)cc1F)c1ccccc1 (stereo not given) -7.89%
COc1ccc(-c2cnc(SCC(=O)Nc3nc(C)cs3)n2-c2ccccc2)cc1 15.2%
COc1ccc(NC(=S)N2CCN(c3cccc(Cl)c3)CC2)c(OC)c1 15.7%
CN(C)CC(=O)NC1CCCc2c1cnn2-c1ccc(F)cc1F (stereo not given) 5.26%
O=C(NC1CCCc2c1cnn2-c1ccc(F)cc1F)c1ccn[nH]1 (stereo not given) -31.6%
O=C(NC1CCCc2c1cnn2-c1ccc(F)cc1F)C1CCCCC1 (stereo not given) 5.26%
CCn1c(-c2ccc(C)cc2)cnc1SCC(=O)Nc1nc(C)cs1 -8.86%
S=C(Nc1cc(Cl)ccc1Oc1ccccc1)N1CCN(c2ncccn2)CC1 10%
O=C(NC1CCCc2c1cnn2-c1ccccc1F)c1ccc2ncccc2c1 (stereo not given) 12.9%
CCOC(=O)C1CCN(C(=O)C(C)(C)NC(=O)Nc2cccc(C(=O)OC)c2)CC1 -29.2%
O=C(NC1CCCc2c1cnn2-c1ccc(F)cc1F)c1cnon1 (stereo not given) -39.5%
CC(C)(C)n1ncc2c(=O)n(Cc3ccc(-c4ccccc4C#N)cc3)cnc21 1.32%
O=C(NC1CCCc2c1cnn2-c1cc(F)cc(F)c1)c1cccc2nccnc12 (stereo not given) -45.6% [at 30.7 µM]
COc1ccc(Cl)cc1NC(=S)N1CCN(c2ccccc2F)CC1 42.9%
O=C(Cc1cccs1)Nc1nc(-c2ccncc2)cs1 10%
CCOC(=O)C1CCN(C(=O)C(C)(C)NC(=O)Nc2cccc(-c3csc(C)n3)c2)CC1 -30.2%
CCOC(=O)C1CCN(C(=O)C(C)(C)NC(=O)Nc2ccc3sccc3c2)CC1 -34.8%
O=C(Cc1cccs1)Nc1nc(-c2ccc(F)cc2)cs1 4.29%
O=C(CSc1nnc(NCc2ccccc2)s1)Nc1nc(-c2cccc(Br)c2)cs1 18.6%

Potency, active:
COc1cccc(-n2ncc3c2CCCC3NC(=O)c2ccccn2)c1 (stereo not given) 44.5 nM [inconclusive]
COc1ccc(CCNC(=O)c2cc3sccc3n2Cc2ccc(Cl)cc2)cc1OC 30.7 nM
